# From PubChem BioAssay AID449762 (Southern Research Specialized Biocontainment Screening …, 2010)
# The whole screen tested about 330,000 compounds, of which about 1,900 (0.58%) were called active. Not shown: some 4% with an inconclusive outcome. The list is a sample of the results. Results with a measured potency or affinity are listed apart. Values without a mark were called inactive. Rule as the data show it: inconclusive = inhibition above about 70% without an active follow-up result; inactive = below that.
# Test: M. tuberculosis growth inhibition, HTS (AID 449762);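 also: bacterial growth assessed after seven days of incubation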
# Conditions: M. tuberculosis H37Rv growth inhibition, 7H9 media; at 25 µM; active compounds read high
row,Compound,inhibition [%]
1,c1ccc(C[C@H]2CN=C(Nc3ccccc3)N2CCCC2CCCCC2)cc1,22.3
2,c1ccc(C[C@H]2CN=C(Nc3ccccc3)N2CCC2CCCC2)cc1,30
3,O=C(O)C(Cc1c[nH]c2ccccc12)NS(=O)(=O)c1cccc(Cl)c1Cl (stereo not drawn),-3.04
4,Cc1ccc(NC(=O)CN(C)CC(=O)Nc2sc3c(c2C(N)=O)CCC3)cc1,66.6
5,COc1ccc(NC(=O)CN(C)CC(=O)Nc2sc3c(c2C#N)CCC3)cc1,-8.9
6,CC(=O)OC(c1nc2ccccc2c(=O)n1C1CC2(OC1=O)c1ccccc1N1C(=O)C(C)(C)N(O)C12)C(C)C (stereo not drawn),-6.29
7,Cc1ccc(N2C(=O)NC(=O)/C(=C/C=C/c3ccco3)C2=O)cc1,53.8
8,Cc1ccc(N2C(=O)NC(=O)/C(=C\C=C\c3ccco3)C2=O)cc1,-4.11
9,Cc1cc(NC(=O)CSCC(=O)N(C)Cc2ccc(F)cc2)no1,-22.2
10,Cc1ccc(-c2csc3ncnc(Nc4ccc(C(=O)O)cc4)c23)cc1,6.21
11,Fc1ccc(-c2csc3ncnc(Nc4ccc(N5CCOCC5)cc4)c23)cc1,28.8
12,O=C1c2cccc3c([N+](=O)[O-])c(O)cc(c23)C(=O)N1Nc1ccccc1,-8.23
13,O=C(Nc1ccccc1)NC1CCCCC1,7.91
14,CCC(=O)N1c2ccc(S(=O)(=O)NCc3ccccc3)cc2CC1C (stereo not drawn),3.62
15,COc1nc(-c2ccccc2)cc(-c2ccccc2)n1,11.4
16,COc1ccc(-c2cc(-c3ccccc3)nc(NN)n2)cc1OC,2.81
17,CC(C)Cn1c(SCC(=O)N2CCc3ccccc3C2)nc2cc(Cl)ccc2c1=O,-3.67
18,CCCCN(CC)CCNC(=O)c1cn(C)c(=O)c2c1c1ccccc1n2C,-0.73
19,Cc1cc(C)n2nc(CCc3ccccc3)nc2n1,0.58
20,CCCCCCCC(=O)NNC(=O)c1ccc([N+](=O)[O-])cc1,3.14
21,CCCCC(=O)NNC(=S)NC(=O)c1cccc([N+](=O)[O-])c1,29
22,COc1ccc2oc(=O)c(C(=O)NCc3ccc(C)cc3)cc2c1,-2.24

row,Compound,inhibition [%]
1,COc1cc2c(cc1OC)C1=C(C#N)CCC(=O)N1CC2,7.82
2,CNc1nc(C)nc(-n2nc(C)cc2C)n1,-0.69
3,Cc1cc(C)n(-c2nc(Nc3ccccc3)nc(-n3nc(C)cc3C)n2)n1,15.3
4,Cc1cccc(NC(=O)COC(=O)Cc2cccs2)c1C,4.38
5,Cc1ccc(C)c(N2CN(CCC3=CCCCC3)CNC2=S)c1,-4.98
6,C[C@@H]1O[C@@H](O[C@H]2[C@H](Oc3cc(O)c4c(c3)O[C@H](c3ccc(O)cc3)CC4=O)O[C@H](CO)[C@@H](O)[C@@H]2O)[C@H](O)[C@H](O)[C@H]1O,-0.33
7,C[C@@H]1O[C@@H](O[C@H]2[C@H](Oc3cc(O)c4c(c3)OC(c3ccc(O)cc3)CC4=O)O[C@H](CO)[C@@H](O)[C@@H]2O)[C@H](O)[C@H](O)[C@H]1O (stereo partly drawn),-2.06
8,CCCCc1nc2cc(C(=O)N3CCCCC3CCNC(C)=O)ccc2o1 (stereo not drawn),7.94
9,CCC(CC)c1nnc(NC(=O)c2cc([N+](=O)[O-])ccc2N2CCOCC2)s1,5.48
10,CCN1CCN(C(=S)NC(=O)/C=C/c2cccs2)CC1,-0.91
11,O=C(NCCC1=CCCCC1)NC1CCCCC1,7.21
12,NC(=O)NCCC1=CCCCC1,7.39
13,O=C1N[C@@H](Cc2c[nH]c3ccccc23)COC(=O)[C@@H](Cc2ccc(F)cc2)C/C=C\C[C@H]1CC(=O)N(CCO)Cc1ccccc1,4.64
14,COc1ccc(C(CNC(=O)c2ccc(Br)o2)N2CCN(C)CC2)cc1 (stereo not drawn),2.14
15,CC(=O)Nc1ccc(NC(=O)C(C)OC(=O)COc2ccc(Nc3ccccc3)cc2)cc1 (stereo not drawn),40.1
16,CC(OC(=O)COc1ccccc1Cc1ccccc1)C(=O)N(C)c1ccccc1 (stereo not drawn),-4.05
17,CN(CC(=O)Nc1ccc(Cl)cc1)C(=O)C1=COCCO1,-13.8
18,Cc1ccc(NS(=O)(=O)c2c(C)[nH]c(C)c2C(=O)N2CCCC2)cc1,2.46
19,N#C/C(=N/Nc1ccccc1[N+](=O)[O-])C(N)=S,-5.6
20,Oc1ccccc1N=N/C(=N/Nc1ccccc1O)c1ccccc1,10.4
21,COc1ccc(-c2nc(CN3CCCCC3c3cccnc3)c(C)o2)c(F)c1 (stereo not drawn),3.24
22,c1ccc(Oc2cccc(OCCCCN3CCCC3)c2)cc1,1.38

row,Compound,inhibition [%]
1,CN1CCN(C(=O)c2cnn3c2NC(c2ccccc2)CC3C(F)(F)F)CC1 (stereo not drawn),-19.6
2,CCN(CC)CCCN(Cc1cc2cc3c(cc2[nH]c1=O)OCO3)C(=S)Nc1ccccc1OC,-4.51
3,CCc1ccc(Nc2n[n+](-c3ccccc3)c(-c3ccc(C(=O)O)cc3)s2)cc1,4.87
4,C[n+]1nc(Nc2ccccc2)sc1-c1ccc(O)cc1,4.57
5,O=C(NCc1cccs1)c1cc(S(=O)(=O)N2CCOCC2)ccc1N1CCCC1,5.48
6,Cc1ccccc1CN1CCN(c2ccc(S(=O)(=O)N3CCCC3)cn2)CC1,-6.22
7,COC(=O)C1C(=O)C2=C(CC1C)NC(C)=C(C(=O)OC(C)C)C2c1ccc(C)o1 (stereo not drawn),2.94
8,COc1ccc(-n2nnnc2S(=O)(=O)Cc2ccc(C(=O)O)cc2)cc1,-3.99
9,COc1cc(OC)cc(-n2nnnc2SCC(=O)N2CCCC2)c1,-5.03
10,CCCCn1c(C)c(C(=O)O)c2cc(OC)c3ccccc3c21,17.8
11,COc1cc(C(=O)NCCc2cn3ccc(C)cc3n2)cc(OC)c1OC,-5.75
12,CN=c1scc(-c2ccccc2F)n1/N=C/c1ccc[nH]1,67.8
13,CN=c1scc(-c2cccs2)n1/N=C/c1ccccc1O,-8.02
14,C[C@H](CO)N1C[C@H](C)[C@@H](CN(C)Cc2ccc(C(=O)O)cc2)Oc2c(NS(=O)(=O)c3ccc(F)cc3)cccc2C1=O,-2.1
15,O=C(NCc1nnc(SCC(=O)N2CCOCC2)o1)c1c(F)cccc1Cl,-6.01
16,COc1cccc(OCC(=O)N(C)Cc2nc(-c3cccc(C)c3)no2)c1,1.4
17,COc1ccc(O)c(C(=O)c2cnn(C(=O)c3cccc(S(=O)(=O)N4CCOCC4)c3)c2)c1,-2.2
18,CCN(CC(=O)NCc1cccs1)C(=O)c1ccc(-c2ccc(F)cc2)o1,-1.53
19,CCN(CC(=O)NCc1cccs1)C(=O)c1ccc(C)o1,2.46
20,CCOc1ccc(S(=O)(=O)N2CCN(C(=O)CN3C(=O)NC4(CCCC4)C3=O)CC2)cc1,-3.03
21,Cc1ccc(OCc2cc(C(=O)Nc3ccccc3)oc2C)cc1,0.92
22,Cc1oc(C(=O)Nc2ccc(C(=O)O)cc2)cc1COc1ccccc1,-2.76

row,Compound,inhibition [%]
1,COc1ccc(CCNC(=O)c2cc(C(C)C)on2)cc1OC,-0.84
2,CCc1ccc2c(c1)C(O)(CC(=O)c1cccs1)C(=O)N2 (stereo not drawn),10.1
3,Cc1cccc2c1NC(=O)/C2=C\C(=O)c1cccs1,-9.89
4,N#Cc1c(-c2ccccc2)c(-c2ccccc2)nn(CC(=O)NNC(=O)Nc2ccc(Cl)cc2)c1=O,3.84
5,N#Cc1c(-c2ccccc2)c(-c2ccccc2)nn(CC(=O)NNC(=O)Nc2ccccc2)c1=O,-9.35
6,COc1ccc(NC(=O)C23CC4CC(CC(Cl)(C4)C2)C3)cc1S(=O)(=O)N1CCOCC1,1.2
7,COC(=O)Cc1ccc(NC(=O)c2ccc3c(c2)C(=O)N(Cc2ccco2)C3=O)cc1,-5.45
8,CCOC(=O)c1c(NC(=O)CC2SC(N)=NC2=O)sc(C)c1C (stereo not drawn),0.41
9,O=S(=O)(NCCN1CCCC1)c1ccc(Br)cc1,0.37
10,CN1CCN(Cc2nc3ccccc3c(=O)n2Cc2nc(-c3ccc([N+](=O)[O-])cc3)cs2)CC1,3.59
11,CCOc1ccc(-c2csc(Cn3c(CN4CCN(C)CC4)nc4ccccc4c3=O)n2)cc1,8.95
12,CCCCN(C(=O)c1ccc(C#N)cc1)c1c(N)n(CCC)c(=O)[nH]c1=O,-1.21
13,O=C(CN1CCCCC1)NC(=O)NC1CCCCC1,-4.76
14,COc1cc(O)cc2occ(-c3ccc(O)cc3)c(=O)c12,-14.1
15,Cc1nnc(SCC(=O)NC2CCCCC2)n1N,3.31
16,C=CCn1c(N)cc(=O)nc1SC(C)C(=O)Nc1ccc(C(=O)OCC)cc1 (stereo not drawn),6.39
17,Cc1ccc(NC(=O)C(C)Sc2nc(-c3ccccc3)cc(=O)[nH]2)cc1 (stereo not drawn),14
18,CCc1ccccc1NC(=O)C1CCCN(c2nn3c(=O)cc(C)nc3s2)C1 (stereo not drawn),-6.18
19,O=C(COC(=O)c1cc(S(=O)(=O)N2CCOCC2)ccc1F)c1ccccc1,0.68
20,O=C(Nc1cccc(NC(=O)c2cc([N+](=O)[O-])ccc2Cl)n1)c1cc([N+](=O)[O-])ccc1Cl,10.1
21,Cc1sc2ncnc(N3CCC(C(=O)Nc4ccc(C#N)cc4)CC3)c2c1C,7.85
22,CCc1cccc(NC(=O)C2CCN(c3ncnc4sc(C)c(C)c34)CC2)c1,22.6
